Consider 92 compounds from PubChem BioAssay AID1626 (SRMLSC, 2009).

What is called inhibition is the drop in the measured response relative to a control, in per cent.

Molecules are shown by their SMILES. In all, about 220,000 compounds went through this assay and about 2,000 (0.91%) were called active. Inconclusive results (about 2%) are left out. Only a sample is shown. Measured potencies and affinities stand elsewhere. Unmarked numbers belong to inactive results. Cut-off read from the data, not from the text of the source: inconclusive = inhibition above about 80% without an active follow-up result; inactive = below that; test concentration not stated here.

A short description of the experiment: M. tuberculosis H37Rv growth inhibitors, H37Rv strain (AID 1626).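 Note: bacteria incubated seven days before Alamar blue readout; 0% = bacteria only wells and 100% = bacteria with antibiotic wells.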 Conditions: hits give high values, concentration not given here.
As for `COc1ccc(CNC(=O)COC(=O)c2ccc(Br)cc2)cc1`, the inhibition was 5.06%. The value for `CN(C)NC(=O)C(NC(=O)c1ccccc1)C12CC3CC(CC(C3)C1)C2` (configuration not stated) was -4.07%; that for `CCn1c(=O)c(C(=O)CN2CCCc3ccccc32)c(N)n(Cc2ccccc2)c1=O` was -5.75%. On to `COc1ccc(-c2nnc3n2C(C)(C)Cc2cc(OC)c(OC)cc2-3)cc1`, for which the inhibition was 3.77%. The value for `COc1ccc(NS(=O)(=O)c2ccc(O)c(C(=O)OCC(=O)NC(C)C3CC4CCC3C4)c2)cc1` (configuration not stated) was -0.76%. The value for `COC(=O)[C@@H](NC(=O)Nc1ccc(OC)cc1)C(C)C` was 2.16%; that for `CCc1ccc(NC(=O)c2ccccc2Br)cc1` was 6.96%. The value for `CC(SC1CCCC1)C(=O)NC(C)(C#N)C(C)C` (configuration not stated) was -2.88%; that for `CC(C)(C)NC(=O)C1CCC(CNc2c(N3CCCCC3)c(=O)c2=O)CC1` (configuration not stated) was -2.67%. On to `COc1ccc(NC(=O)CN2CCN(C3c4ccccc4-c4ccccc43)CC2)cc1`, for which the inhibition is 18.1%.

For `CCOc1ccc(NC(=O)CN2CCN(CC(=O)Nc3ccc(F)c(F)c3)CC2)cc1`, the inhibition is 10.7%. The value for `CCOc1ccc(NC(=O)CN2CCN(CC(=O)Nc3ccc(F)cc3)CC2)cc1` was 9.61%. In the case of `COc1ccc(NC(=O)CN2CCN(C3c4ccccc4-c4ccccc43)CC2)c(OC)c1` it was 28.6%. Regarding `COc1ccc(C(=O)N[C@H](C(=O)OCc2cc(=O)oc3cc(C)ccc23)C(C)C)cc1`, the inhibition was 9.93%. Consider `Cc1cccc(C)c1OCCCCn1cnc2ccccc2c1=O`, for which the inhibition was -6.94%. As to `CCOC(=O)N1CCN(C(=O)CCCn2c(=O)[nH]c3ccccc3c2=O)CC1`, the inhibition was 1.26%. Regarding `COC(=O)C1=C(C)NC(C)=C(C(=O)OC)C1C1CC=CCC1` (configuration not stated), the inhibition was 5.42%. `Cc1cccn2cc(-c3cccc(NC(=O)c4cccs4)c3)nc12`: the inhibition is 2.98%. Consider `COc1ccc(-c2cc(C(=O)OC3CCOC3=O)c3ccccc3n2)cc1OC` (configuration not stated), for which the inhibition was -3.98%. Take `CCOC(=O)N1CCN(C(=O)CSc2ccc(-c3ccccc3OC)nn2)CC1`: the inhibition is 3.28%. Take `COC(=O)c1ccc(Cl)c(S(=O)(=O)N2CCCC2)c1`: the inhibition is 4.58%. On to `C=C(C)C1Cc2c(C)nn(-c3cccc4ccccc34)c2C1` (configuration not stated), for which the inhibition was 13.7%. The value for `C=C(C)C1Cc2c(C)nn(-c3ccccc3)c2C1` (configuration not stated) was 3.68%; that for `COc1ccccc1CCc1nnc(CCC(=O)NC(C)Cc2cccnc2)o1` (configuration not stated) was 4.51%. `COc1ccccc1Nc1nnc(SCC(=O)N2CCCC2)s1`: the inhibition was -3.72%.

As for `O=C(CCC1CCCCC1)NNC(=O)NC12CC3CC(CC(C3)C1)C2`, the inhibition is -2.75%. Consider `OC(CNCc1ccco1)Cn1c2ccccc2c2ccccc21` (configuration not stated), for which the inhibition was 0.42%. In the case of `OC(CNCC1CCCO1)Cn1c2ccc(Br)cc2c2cc(Br)ccc21` (configuration not stated) it was 43.1%; in that of `O=C(CCc1nnc(Cc2c[nH]c3ccccc23)o1)NC1CCCC1`, -6.46%; in that of `CN(C)S(=O)(=O)c1ccc(NC(=O)CSc2nnnn2C)cc1`, 2.23%. `Cc1ccc(S(=O)(=O)NC(=O)Nc2cc(C(C)(C)C)on2)cc1`: the inhibition is -7.06%.

Turning to `Cc1ccc2cc(CCNC(=O)c3cccc([N+](=O)[O-])c3)c(=O)[nH]c2c1`, the inhibition was 2%. The value for `COc1ccc(C)c2sc(NC(=O)C3=COCCO3)nc12` was 5.95%; that for `COc1ccc(CCNC(=O)C2=COCCO2)cc1` was 0.72%; that for `COc1ccc(-c2csc(NC(=O)COC(=O)C3=COCCO3)n2)cc1` was 4.53%.

Take `COc1ccc(OC)c2sc(NC(=O)C3=COCCO3)nc12`: the inhibition was 6.97%.

As for `O=C(COc1ccc(Cl)cc1Cl)Nc1nnc(C2=COCCO2)o1`, the inhibition was 1.29%.

Take `COc1ccc2nc(NC(=O)c3ccc4ncsc4c3)sc2c1`: the inhibition was 8.2%.

As to `CCc1nnc(NC(=O)c2ccc3ncsc3c2)s1`, the inhibition is -18.6%. `Cc1ccnc2nc(C(=O)Nc3nnc(-c4ccc(Cl)cc4)o3)nn12`: the inhibition is -1.12%.

With `COc1ccc(CC2(CO)CCN(Cc3cnn(-c4ccc(F)cc4)c3)CC2)cc1`, the inhibition is -9.12%. The value for `NC(=O)c1ccccc1NS(=O)(=O)c1ccc2c(c1)OCCO2` was -3.34%; that for `CN1CCN(c2ccc(Cl)cc2NC(=O)c2ccc(S(=O)(=O)N(C)C)cc2)CC1` was -2.17%; that for `COc1ccc(C(=O)NC(=S)Nc2cccc(NC(=O)c3ccco3)c2)cc1[N+](=O)[O-]` was 6.53%.

In the case of `CCCN1C(=O)c2ccccc2NC1c1ccc(OC)c(CSc2ccccn2)c1` (configuration not stated), the inhibition is -2.45%. Take `CCN(CC)S(=O)(=O)c1ccc(/C=C/C(=O)Nc2c(C)n(C)n(-c3ccccc3)c2=O)cc1`: the inhibition was -0.04%. On to `Cn1c(=O)c([N+](=O)[O-])c(NCCCn2ccnc2)c2ccccc21`, for which the inhibition is -3.33%. In the case of `Cc1ccccc1-n1nnnc1SC(C)C(=O)NC1CCCc2ccccc21` (configuration not stated) it was 10.2%; in that of `Cc1ccc(C(=O)CSc2nnc(CNc3ccc(C)cc3C)o2)cc1`, -7.6%. The value for `O=C(CSc1nnc(CNc2ccc(F)cc2)o1)OC1CCCCC1` was 25.5%; that for `Cc1ccc(NCc2nnc(SCC(N)=O)o2)c(C)c1` was -3.32%; that for `Cn1c(CNc2cccc(Cl)c2)nnc1SCC(=O)OC1CCCCC1` was 62.1%. Take `COC(=O)Nc1ccc(S(=O)(=O)N2CCCCC2C(=O)NCc2ccco2)cc1` (configuration not stated): the inhibition was -7.03%. As for `O=C(COC(=O)CNS(=O)(=O)/C=C/c1ccccc1)NC1CCS(=O)(=O)C1` (configuration not stated), the inhibition is -7.59%.

For `O=C(COc1ccc(Br)cc1Br)NC(=O)NC1CCCC1`, the inhibition is 3.86%. In the case of `Cc1ccc(CNc2ccc(N3CCOCC3)c(C(=O)O)c2)s1` it was -3.09%; in that of `COc1cccc(OCC(O)CN2CCC(CN3C(=O)c4cccc5cccc(c45)C3=O)CC2)c1` (configuration not stated), -4.13%. In the case of `O=C1c2cccc3cccc(c23)C(=O)N1CC1CCN(CC(O)COCc2ccc3c(c2)OCO3)CC1` (configuration not stated) it was 76.5%; in that of `CCCCN(CCCC)C(=O)c1cc(Cl)ccc1[N+](=O)[O-]`, 11%. Take `CCN(CC)C(=O)c1cc([N+](=O)[O-])cc2c1-c1ccc([N+](=O)[O-])cc1C2=C(C#N)C#N`: the inhibition is 23%.

On to `C=CCNC(=O)C1CC(=O)N(c2ccc(OCC(=O)Nc3ccc(Cl)c(C(F)(F)F)c3)cc2)C1` (configuration not stated), for which the inhibition is -8.95%. For `Cc1cc(C)c(-c2cc(NC(=O)COC(=O)c3ccc(CO)cc3)n(-c3ccccc3)n2)cc1C`, the inhibition is 4.29%. `COc1ccc(N2CCN(C(=O)CCc3c[nH]c4ccccc34)CC2)cc1`: the inhibition is -4.15%. For `CC(=O)N1CCN(C(=O)CCc2c[nH]c3ccccc23)CC1`, the inhibition is 3.68%.

Regarding `COC(=O)C1CCN(C(=O)COC(=O)Cc2c[nH]c3ccccc23)CC1`, the inhibition was 2.16%. As to `COc1ccc(CNC(=O)COC(=O)CCc2c[nH]c3ccccc23)cc1`, the inhibition is 4.73%. The value for `COc1ccc(C)cc1NC(=O)CSc1nnc(-c2ccco2)n1Cc1ccco1` was -0.88%; that for `CC(=O)Nc1sc(N/N=C\c2cccc(Cl)c2)nc1-c1cccs1` was 54.5%; that for `CCS(=O)(=O)N1CCCC(C(=O)NCCN(C)Cc2ccccc2)C1` (configuration not stated) was -6.72%. In the case of `Cc1ccc(C(=O)CSc2ncnc3ccccc23)o1` it was 10.6%.

As to `COc1ccc(CCN(Cc2cccs2)S(=O)(=O)c2ccc(C(=O)O)cc2)cc1OC`, the inhibition is -3.72%.

As to `CSc1nnc(-c2cnccn2)n1Cc1ccccc1`, the inhibition is -1.1%.

With `CC(C)(C)c1ccc(OCCC(=O)NC2=NCCS2)cc1`, the inhibition was -11.7%. As for `CCOc1ccc(OCCCC(=O)NC2=NCCS2)cc1`, the inhibition is -1.83%. Take `c1ccc(COc2ccccc2CNC23CC4CC(CC(C4)C2)C3)cc1`: the inhibition was 17%. On to `COc1cccc(CNC23CC4CC(CC(C4)C2)C3)c1OCc1ccccc1`, for which the inhibition is 13.5%. Take `CS(=O)(=O)N1CCN(C2Cc3ccccc3C2)CC1`: the inhibition is -13.7%.

With `O=[N+]([O-])c1ccc(O)c(C=Nc2ccc3c(c2)OCO3)c1`, the inhibition is 8.62%.

Regarding `O=[N+]([O-])c1ccc(O)c(C=Nc2ccc3c(c2)OCCO3)c1`, the inhibition is 77.5%. The value for `CCN1CCN(c2nc(N)c([N+](=O)[O-])c(Nc3ccc(C)c(C)c3)n2)CC1` was 51.5%. In the case of `Cc1cccc(Nc2nc(N3CCN(C)CC3)nc(N)c2[N+](=O)[O-])c1` it was 16.3%.

Turning to `N#Cc1ccccc1Cn1c(=O)n(Cc2ccc(C(=O)NCc3ccco3)cc2)c(=O)c2sccc21`, the inhibition was -3.31%. In the case of `CN1C(=O)C(O)(CC(=O)c2ccncc2)c2ccccc21` (configuration not stated) it was 3.47%; in that of `C/C(CC1(O)C(=O)N(C)c2ccccc21)=N\O` (configuration not stated), -3.6%; in that of `COc1cc(OC)c(N(C)C(=O)CCNC(=O)Cn2cnc3ccccc3c2=O)cc1Cl`, -0.76%.

`NC(=NC(=O)c1ccc(Cl)cc1)N1N=CCC1c1ccccc1` (configuration not stated): the inhibition is 11.8%.

For the compound `COc1ccc(C2c3ccc(O)cc3Oc3ncn(CCN4CCOCC4)c(=N)c32)cc1` (configuration not stated), the inhibition is -0.84%. For the compound `CC(=O)Nc1cn(-c2ccccc2)nc1-c1ccccc1`, the inhibition was -0.45%.

Consider `O=C(CCl)Nc1cn(-c2ccccc2)nc1-c1ccc(F)cc1`, for which the inhibition is 61.8%. The value for `Cc1ccc(-c2nn(-c3ccccc3)cc2NC(=O)c2ccccc2)cc1` was -0.55%. In the case of `O=C(Nc1cn(-c2ccccc2)nc1-c1ccc(Cl)cc1)c1ccccc1` it was 9.57%.

Regarding `CNC(=S)N1CCc2ccccc2C1`, the inhibition was 3.08%.
